Measurements reported in the supplement of paper PMC8728848.
This excerpt belongs to a sample that is enriched for the strongest signals.

Legend:
Test in all cases: glycan array binding signal (z-score within array); higher = stronger binding
Conditions in all cases: glycan notation: IUPAC condensed, linker removed
[1] = biological target: Fuc(a1-2)Gal(b1-3)GalNAc(a1-3)[Fuc(a1-2)]Gal(b1-4)GlcNAc
In short: (§1)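 The binding signal is a Z-score computed within each array. Data were drawn from 3228 arrays in the Consortium for Functional Glycomics database, restricted to those with a known protein sequence. Scores were averaged over arrays of the same protein sequence at different concentrations or buffers, and over linkers, and negative values can be taken as non-binding.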

[2] = biological target: Fuc(a1-2)Gal(b1-3)GlcNAc(b1-3)[Neu5Ac(a2-6)Gal(b1-4)GlcNAc(b1-6)]Gal(b1-4)Glc
In short: as §1

[3] = biological target: Fuc(a1-2)[Gal(a1-3)]Gal(b1-3)GlcNAc
In short: as §1

[4] = biological target: Fuc(a1-2)[Gal(a1-3)]Gal(b1-3)GlcNAc(b1-3)GalNAc
In short: as §1

[5] = biological target: Fuc(a1-2)[Gal(a1-3)]Gal(b1-4)GlcNAc(b1-3)[Fuc(a1-2)[Gal(a1-3)]Gal(b1-4)GlcNAc(b1-6)]GalNAc
In short: as §1

[6] = biological target: Fuc(a1-2)[GalNAc(a1-3)]Gal(b1-3)GlcNAc
In short: as §1

[7] = biological target: Fuc(a1-2)[GalNAc(b1-3)]Gal
In short: as §1

[8] = biological target: Fuc(a1-3)[Gal(b1-4)]Glc6S
In short: as §1

Gal(a1-3)Gal = biological target: Gal(a1-3)Gal
In short: as §1

[9] = biological target: Gal(a1-4)Gal(b1-4)GlcNAc(b1-2)Man(a1-3)[Gal(a1-4)Gal(b1-4)GlcNAc(b1-2)Man(a1-6)]Man(b1-4)GlcNAc(b1-4)GlcNAc
In short: as §1

Gal(b1-2)Gal = biological target: Gal(b1-2)Gal
In short: as §1

[10] = biological target: Gal(b1-3)GalNAc(b1-3)Gal(a1-4)Gal(b1-4)Glc
In short: as §1

[11] = biological target: Gal(b1-3)GalNAc(b1-4)[Neu5Ac(a2-3)]Gal(b1-4)Glc
In short: as §1

[12] = biological target: Gal(b1-3)GlcNAc(b1-6)Gal(b1-4)GlcNAc
In short: as §1

[13] = biological target: Gal(b1-3)[Fuc(a1-4)]GlcNAc(b1-3)Gal(b1-4)[Fuc(a1-3)]GlcNAc
In short: as §1

[14] = biological target: Gal(b1-4)GlcNAc(b1-2)Man(a1-3)[Gal(b1-4)GlcNAc(b1-2)Man(a1-6)]Man(b1-4)GlcNAc(b1-4)[Fuc(a1-6)]GlcNAc
In short: as §1

[15] = biological target: Gal(b1-4)GlcNAc(b1-2)[Gal(b1-4)GlcNAc(b1-4)]Man(a1-3)[GlcNAc(b1-4)][Gal(b1-4)GlcNAc(b1-2)Man(a1-6)]Man(b1-4)GlcNAc(b1-4)GlcNAc
In short: as §1

[16] = biological target: Gal(b1-4)GlcNAc(b1-3)Gal(b1-4)GlcNAc(b1-3)Gal(b1-4)GlcNAc(b1-2)Man(a1-3)[Gal(b1-4)GlcNAc(b1-3)Gal(b1-4)GlcNAc(b1-3)Gal(b1-4)GlcNAc(b1-2)Man(a1-6)]Man(b1-4)GlcNAc(b1-4)[Fuc(a1-6)]GlcNAc
In short: as §1

[17] = biological target: Gal(b1-4)GlcNAc(b1-6)[Gal(b1-4)GlcNAc(b1-3)]GalNAc
In short: as §1

Gal3S(b1-3)GalNAc = biological target: Gal3S(b1-3)GalNAc
In short: as §1

Gal4S6S(b1-4)GlcNAc = biological target: Gal4S6S(b1-4)GlcNAc
In short: as §1

[18] = biological target: GlcNAc(a1-4)Gal(b1-4)GlcNAc(b1-3)Gal(b1-4)GlcNAc
In short: as §1

[19] = biological target: GlcNAc(b1-3)Gal(b1-4)GlcNAc(b1-2)[GlcNAc(b1-3)Gal(b1-4)GlcNAc(b1-6)]Man(a1-6)[GlcNAc(b1-3)Gal(b1-4)GlcNAc(b1-2)Man(a1-3)]Man(b1-4)GlcNAc(b1-4)GlcNAc
In short: as §1

[20] = biological target: GlcNAc(b1-3)Gal(b1-4)GlcNAc(b1-3)Gal(b1-4)GlcNAc(b1-2)Man(a1-3)[GlcNAc(b1-3)Gal(b1-4)GlcNAc(b1-3)Gal(b1-4)GlcNAc(b1-2)Man(a1-6)]Man(b1-4)GlcNAc(b1-4)GlcNAc
In short: as §1

[21] = biological target: GlcNAc(b1-3)Gal(b1-4)GlcNAc(b1-3)Gal(b1-4)GlcNAc(b1-2)Man(a1-3)[GlcNAc(b1-3)Gal(b1-4)GlcNAc(b1-3)Gal(b1-4)GlcNAc(b1-2)Man(a1-6)]Man(b1-4)GlcNAc(b1-4)[Fuc(a1-6)]GlcNAc
In short: as §1

[22] = biological target: GlcNAc(b1-3)Gal(b1-4)GlcNAc(b1-3)Gal(b1-4)GlcNAc(b1-2)[GlcNAc(b1-3)Gal(b1-4)GlcNAc(b1-3)Gal(b1-4)GlcNAc(b1-6)]Man(a1-6)[GlcNAc(b1-3)Gal(b1-4)GlcNAc(b1-3)Gal(b1-4)GlcNAc(b1-2)Man(a1-3)]Man(b1-4)GlcNAc(b1-4)[Fuc(a1-6)]GlcNAc
In short: as §1

[23] = biological target: GlcNAc(b1-3)Gal(b1-4)GlcNAc(b1-3)Gal(b1-4)GlcNAc(b1-3)Gal(b1-4)GlcNAc(b1-2)Man(a1-3)[GlcNAc(b1-3)Gal(b1-4)GlcNAc(b1-3)Gal(b1-4)GlcNAc(b1-3)Gal(b1-4)GlcNAc(b1-2)Man(a1-6)]Man(b1-4)GlcNAc(b1-4)GlcNAc
In short: as §1

[24] = biological target: GlcNAc(b1-3)Gal(b1-4)GlcNAc(b1-3)Gal(b1-4)GlcNAc(b1-3)Gal(b1-4)GlcNAc(b1-2)Man(a1-3)[GlcNAc(b1-3)Gal(b1-4)GlcNAc(b1-3)Gal(b1-4)GlcNAc(b1-3)Gal(b1-4)GlcNAc(b1-2)Man(a1-6)]Man(b1-4)GlcNAc(b1-4)[Fuc(a1-6)]GlcNAc
In short: as §1

[25] = biological target: GlcNAc(b1-3)Gal(b1-4)GlcNAc(b1-3)Gal(b1-4)GlcNAc(b1-3)Gal(b1-4)GlcNAc(b1-2)[GlcNAc(b1-3)Gal(b1-4)GlcNAc(b1-3)Gal(b1-4)GlcNAc(b1-3)Gal(b1-4)GlcNAc(b1-6)]Man(a1-6)[GlcNAc(b1-3)Gal(b1-4)GlcNAc(b1-3)Gal(b1-4)GlcNAc(b1-3)Gal(b1-4)GlcNAc(b1-2)Man(a1-3)]Man(b1-4)GlcNAc(b1-4)[Fuc(a1-6)]GlcNAc
In short: as §1

[26] = biological target: GlcNAc(b1-3)Gal(b1-4)GlcNAc(b1-3)Gal(b1-4)GlcNAc(b1-3)Gal(b1-4)GlcNAc(b1-3)Gal(b1-4)GlcNAc(b1-2)Man(a1-3)[GlcNAc(b1-3)Gal(b1-4)GlcNAc(b1-3)Gal(b1-4)GlcNAc(b1-3)Gal(b1-4)GlcNAc(b1-3)Gal(b1-4)GlcNAc(b1-2)Man(a1-6)]Man(b1-4)GlcNAc(b1-4)GlcNAc
In short: as §1

B1: Di AAL2 (Agrocybe aegerita) (protein)
chain: MTSNVITQDLPIPVASRGFADIVGFGLDGVVIGRNAVNLQPFLAVKNFAQNAGGWLTTKHVRLIADTTGTGKGDIVGFGNAGVYVSVNNGKNTFADPPKMVIANFGYDAGGWRVEKHLRYLADIRKIGRADIIGFGEKGVLVSRNNGGLNFGPATLVLKDFGYDAGGWRLDRHLRFLADVTGNGHLDIVGFGDKHVFISRNNGDGTFAPAKSVIDNFCIDAGGWKIGDHPRFVADLTGDGTADIIGCGKAGCWVALNNGGGVFGQVKLVINDFGTDKGWQAAKHPRFIADLTGNGRGDVVGFGNAGVYVALNNGDGTFQSAKLVLKDFGVQQGWTVSKHRRFVVDLTGDGCADIIGFGEKETLVSYNDGKGNFGPVKALTNDFSFSGGKWAPETTVCWMANLDSSRHPAPAPMTSNVITQDLPIPVASRGFADIVGFGLDGVVIGRNAVNLQPFLAVKNFAQNAGGWLTTKHVRLIADTTGTGKGDIVGFGNAGVYVSVNNGKNTFADPPKMVIANFGYDAGGWRVEKHLRYLADIRKIGRADIIGFGEKGVLVSRNNGGLNFGPATLVLKDFGYDAGGWRLDRHLRFLADVTGNGHLDIVGFGDKHVFISRNNGDGTFAPAKSVIDNFCIDAGGWKIGDHPRFVADLTGDGTADIIGCGKAGCWVALNNGGGVFGQVKLVINDFGTDKGWQAAKHPRFIADLTGNGRGDVVGFGNAGVYVALNNGDGTFQSAKLVLKDFGVQQGWTVSKHRRFVVDLTGDGCADIIGFGEKETLVSYNDGKGNFGPVKALTNDFSFSGGKWAPETTVCWMANLDSSRH
glycan array binding signal (z-score) [1]: -0.31 | glycan array binding signal (z-score) [2]: -0.337 | glycan array binding signal (z-score) [3]: -0.338 | glycan array binding signal (z-score) [4]: -0.312 | glycan array binding signal (z-score) [5]: -0.292 | glycan array binding signal (z-score) [6]: -0.172 | glycan array binding signal (z-score) [7]: -0.337 | glycan array binding signal (z-score) [8]: -0.322 | glycan array binding signal (z-score) (Gal(a1-3)Gal): -0.332 | glycan array binding signal (z-score) [9]: 5.32 | glycan array binding signal (z-score) (Gal(b1-2)Gal): -0.333 | glycan array binding signal (z-score) [10]: -0.331 | glycan array binding signal (z-score) [11]: -0.314 | glycan array binding signal (z-score) [12]: -0.333 | glycan array binding signal (z-score) [13]: -0.331 | glycan array binding signal (z-score) [14]: -0.343 | glycan array binding signal (z-score) [15]: -0.313 | glycan array binding signal (z-score) [16]: -0.209 | glycan array binding signal (z-score) [17]: -0.313 | glycan array binding signal (z-score) (Gal3S(b1-3)GalNAc): -0.334 | glycan array binding signal (z-score) (Gal4S6S(b1-4)GlcNAc): -0.338 | glycan array binding signal (z-score) [18]: 2.68 | glycan array binding signal (z-score) [19]: 5.83 | glycan array binding signal (z-score) [20]: 3.47 | glycan array binding signal (z-score) [21]: 3.72 | glycan array binding signal (z-score) [22]: 5.12 | glycan array binding signal (z-score) [23]: 5.42 | glycan array binding signal (z-score) [24]: 4.23 | glycan array binding signal (z-score) [25]: 5.39 | glycan array binding signal (z-score) [26]: 5.42
